Where “and” joins values, the source holds several entries; their conditions need not be identical. Equal values may be shown once. The panel holds about 79,000 compounds, 15% with a hit somewhere; the sample as a whole holds those more often. No stated cut-off is given here; in the data, active means growth inhibition above about 70%; inactive means the rest.
Key:
[1] = NCI Yeast Anticancer Drug Screen. Data for the rad50 strain (AID 155);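 further: 0% = growth of vehicle-only cultures of the same strain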; settings: S. cerevisiae rad50 strain growth inhibition, active compounds read high; at 50.0 µM unless noted
In short: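 A DNA repair-deficient yeast mutant serves as the test organism; compound-induced growth inhibition is calculated against vehicle-treated cells.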

[2] = NCI Yeast Anticancer Drug Screen. Data for the mec2-1 strain (AID 157); settings: S. cerevisiae mec2-1 strain, active compounds read high; at 50.0 µM unless noted
In short: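 Readout is yeast growth inhibition, normalised to vehicle-treated controls, in the mec2-1 strain exposed to compound.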

[3] = NCI Yeast Anticancer Drug Screen. Data for the sgs1 mgt1 strain (AID 161);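 further: 0% = growth of cultures given vehicle only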; settings: S. cerevisiae sgs1 mgt1 strain, active compounds read high; at 50.0 µM unless noted
In short: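 This yeast growth screen uses a strain with defined DNA-repair lesions; compound-treated growth is compared with vehicle-treated growth.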

[4] = NCI Yeast Anticancer Drug Screen. Data for the cln2 rad14 strain (AID 165);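 further: 0% = growth equal to vehicle treated cultures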; settings: S. cerevisiae cln2 rad14 strain, active compounds read high; at 50.0 µM unless noted
In short: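 Relative to vehicle controls, growth inhibition of compound-treated cln2 rad14 yeast was recorded.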

[5] = NCI Yeast Anticancer Drug Screen. Data for the bub3 strain (AID 167); settings: S. cerevisiae bub3 mutant strain, active compounds read high; at 50.0 µM unless noted
In short: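 Inhibition values come from growth of compound-treated mutant yeast normalised to vehicle-treated controls.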

[6] = NCI Yeast Anticancer Drug Screen. Data for the mlh1 rad18 strain (AID 175); settings: S. cerevisiae mlh1 rad18 strain growth inhibition, active compounds read high; at 50.0 µM unless noted
In short: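 Test agents were incubated with a yeast strain of defined genotype (DNA damage repair defect). Inhibition of growth was derived by comparison with vehicle-exposed cultures.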

Measured: growth inhibition

Cc1onc(-c2ccccc2)c1C(C)(O)c1ccccc1 (stereo not given)
inactive: [1] 12.8% | [2] 11.2% | [3] 16.6% | [4] -17.9% | [5] 18.2% | [6] 5.7%

Cc1nc2c(N)n[nH]c(=O)n2n1
inactive: [1] -20.9% | [2] -14.4% | [3] -19.2% | [4] -54% | [5] 7.15% | [6] -4.7%

Cc1ccc(S(=O)(=O)N2C(=O)CCC2C(=O)O)cc1 (stereo not given)
inactive: [1] -0.95% | [2] -5.65% | [3] 10.6% | [4] -17.1% | [5] 2.2% | [6] 2.7%

CCc1cc(C)c(C)cc1O
inactive: [1] -28.8% | [2] -31.6% | [3] -38.9% | [4] 0.5% | [5] -24.9% | [6] -22.4%

Cn1c2ccccc2c2c3c(ccc21)C(=O)N(c1ccccc1)C3=O
inactive: [1] 11.7% | [2] -4.7% | [3] 12.9% | [4] -3.5% | [5] 12.4% | [6] 2.95%

CSc1nc(C)cc(=O)[nH]1
inactive: [1] -12.1% | [2] -2.95% | [3] -17.9% | [4] 20% | [5] 5.5% | [6] -13.3%

Cc1ccc(NC(=O)c2ccc(OP(=O)(O)Nc3ccc(C)cc3)cc2)cc1
inactive: [1] -22.6% | [2] -21.8% | [3] -8.05% | [4] -3.15% | [5] -5.2% | [6] -4.1%

CCCSc1ncnc2nc[nH]c12
inactive: [1] 23.6% | [2] -1% | [3] 9.7% | [4] -15.1% | [5] -13.7% | [6] 16.9%

O=C1NC(N2CCOCC2)=N/C1=C\c1ccc(Cl)cc1
inactive: [1] 1.75% | [2] 3.6% | [3] 4.9% | [4] -6.25% | [5] -11.1% | [6] -29.9%

CCCCCCCCCCCCOC(=O)NC1c2ccccc2Oc2ccccc21
inactive: [1] 30.4% | [2] 17.6% | [3] 26.6% | [4] 32.5% | [5] 19.6% | [6] 43.4%

CC1(C)CC2(Nc3ccccc3N2)C2=C(O1)C(=O)OC2
inactive: [1] 9.45% | [2] -8.25% | [3] -18.7% | [4] -1.3% | [5] -6.15% | [6] -10.6%

O=C(NC12CC3CC(CC(C3)C1)C2)C(=O)c1c[nH]c2ccc(Cl)cc12
inactive: [1] -9.15% | [2] -10.6% | [3] -4.1% | [4] 21.8% | [5] 8.5% | [6] -9.15%

CC1CCC2(C(=O)O)CCC3(C)C(=CCC4C5(C)CCC(O)C(C)(C)C5CCC43C)C2C1C (stereo not given)
inactive: [1] 12.8% and 11.4% | [2] 11.3% and 0.15% | [3] 12.3% and -9.2% | [4] 0.45% and 16.4% | [5] 5.8% and -7.4% | [6] 14.4% and 0.85%

CC(=O)Nc1cc(Cl)ccc1[N+](=O)[O-]
inactive: [1] 8.95% | [2] 9.35% | [3] 27.9% | [4] 1.25% | [5] 17.4% | [6] 5.95%

CC(=O)OCC1OC(OC(C)=O)C(NC(=O)c2ccccc2)C(OC(C)=O)C1OC(C)=O (stereo not given)
inactive: [1] -2.1% | [2] -3.45% | [3] -3.5% | [4] -20.6% | [5] 17.4% | [6] -1.5%

CC(C)(C)C(=O)CC(=O)C(F)(F)C(F)(F)C(F)(F)F.CC(C)(C)C(=O)CC(=O)C(F)(F)C(F)(F)C(F)(F)F.CC(C)(C)C(=O)CC(=O)C(F)(F)C(F)(F)C(F)(F)F.[La]
inactive: [1] 2.85% | [2] -0.9% | [3] -3.95% | [4] -8.85% | [5] -3.95% | [6] 18.8%

Cc1ccc(NC(=O)C2CCCCC2)cc1
inactive: [1] 5.85% | [2] 3.3% | [3] -6.6% | [4] 10.6% | [5] -6.25% | [6] -1.6%

CCCc1[nH]n(-c2ccccc2)c(=O)c1N=Nc1cccc(C(F)(F)F)c1
inactive: [1] -10.7% | [2] -1.1% | [3] -7.3% | [4] -12.8% | [5] -5% | [6] -7.95%

ClCCCCCNC1CCCCC1
inactive: [1] -1.2% | [2] -45.6% | [3] -4.3% | [4] -15.7% | [5] -17.2% | [6] -14.2%

Nc1cncnc1N
inactive: [1] 35.7% | [2] 7.25% | [3] 31.9% | [4] 16.2% | [5] -18.6% | [6] 26.5%

CC(/C=C/C(=O)c1sc(-n2nc(-c3ccccc3)cc2-c2ccccc2)nc1C)=C\c1ccccc1
inactive: [1] 21.9% | [2] 5.25% | [3] 25.9% | [4] 8.85% | [5] 44.8% | [6] 20.7%

CCOC(=O)N1CCc2cc(OC)c(OC)cc2C1Cc1ccc(OC)c(OC)c1 (stereo not given)
inactive: [1] -2.2% | [2] -8.75% | [3] -7.7% | [4] 12% | [5] 1.95% | [6] -5.5%

C=CCC(O)c1ccccc1OC (stereo not given)
inactive: [1] 9.75% | [2] 9.25% | [3] 20.8% | [4] 5.15% | [5] -5.9% | [6] 7.95%

CC(O)C(=O)OCCOc1ccc(Cl)cc1Cl (stereo not given)
inactive: [1] 7.75% | [2] 10.3% | [3] 27.3% | [4] -38.1% | [5] 31.3% | [6] 28.2%

COc1cc(O)c(C(=O)/C=C/c2ccccc2)c(OC)c1
inactive: [1] 1.05% | [2] -12.1% | [3] 27.1% | [4] 15.6% | [5] 15.1% | [6] -21.4%

CCN(CC)c1cc(C)c2cc(Cc3ccccc3)ccc2n1
inactive: [1] 35.2% | [2] 32.8% | [3] 23.9% | [4] 31.8% | [5] 65.1% | [6] 14.5%

C#CCC(C(=O)OC)N(CC)CC (stereo not given)
inactive: [1] 25.6% | [2] -21.9% | [3] 41.4% | [4] 0.55% | [5] 46.1% | [6] 33.7%

O=C(CCC(=O)c1ccccc1)NCc1ccccc1
inactive: [1] 11.2% | [2] -6.2% | [3] 4.4% | [4] 5.55% | [5] 6.5% | [6] 2.1%

C#CCOCC12C=CC(O1)C1C(=O)N(C)C(=O)C12 (stereo not given)
inactive: [1] -11.4% and 8.1% | [2] 33.5% and 38.6% | [3] 8.75% and -3.95% | [4] 7.65% and 36.2% | [5] 24.6% and 33.4% | [6] -13.3% and 6.25%

C/C(CC(=O)Nc1cc(C)ccc1C)=N\NC(=O)c1ccncc1
inactive: [1] 11.8% | [2] -0.4% | [3] 10.7% | [4] 22.7% | [5] -0.75% | [6] 1.15%

CC(=O)OC(C(N)=O)c1ccccc1 (stereo not given)
inactive: [1] -0.7% | [2] -0.7% | [3] -3.3% | [4] -9.7% | [5] 3.45% | [6] -2.95%

CC(C)=CC1(C)/C(=N\O)C(C)(CC(C)C)C(=O)N1O (stereo not given)
inactive: [1] -7.15% | [2] -15.2% | [3] -11.8% | [4] -2.2% | [5] -5.65% | [6] -19.4%

C[N+]1(CCC(=O)c2ccccc2)CCOCC1
inactive: [1] 42% | [2] 9.85% | [3] 28.4% | [4] 20.8% | [5] 13.5% | [6] 19.9%

O=C(c1ccccc1)C(Oc1ccccc1)c1ccccc1 (stereo not given)
inactive: [1] 39.5% | [2] 19.2% | [3] 37.8% | [4] 36% | [5] 6.9% | [6] 60%

O=C(CC1(O)C(=O)Nc2ccc(Br)cc21)c1ccc2c(c1)OCO2 (stereo not given)
inactive: [1] 2.7% | [2] 5.35% | [3] 11.4% | [4] -6.5% | [5] 36.5% | [6] -1.15%

Cn1nc2ccc3nccc(N4CCN(CCO)CC4)c3c2n1
inactive: [1] -25.6% | [2] -6.9% | [3] -21.6% | [4] -17.1% | [5] -8.45% | [6] -15%

C1CSCCSS[C@@H]2CCCCC2SC1 (stereo not given in full)
inactive: [1] -12.8% | [2] -25.1% | [3] -0.55% | [4] -11.9% | [5] -12.1% | [6] -17.1%

COC1OC(CO)C(O)C1OS(C)(=O)=O (stereo not given)
inactive: [1] -11.7% | [2] -4.25% | [3] -10.3% | [4] -1.2% | [5] -4.45% | [6] -8.3%

S=C(Nc1ccc2c(c1)oc1ccccc12)c1cccs1
inactive: [1] 35.1% | [2] 16.6% | [3] -36.2% | [4] -7.25% | [5] -9.6% | [6] -4.6%

CCN(CC)CCN1CC(=O)N2CCCCN2C(=O)C1
inactive: [1] 17.2% | [2] 4.5% | [3] 14.9% | [4] 13.4% | [5] 7.85% | [6] 10.6%
